Source: PubChem BioAssay (Tox21)
Inconclusive results are not listed. Unmarked numbers belong to inactive results. Calls of active or inactive are those of the source. The call rests on the fitted dose curve.

Each molecule was assayed against Muscarinic acetylcholine receptor M1 (Homo sapiens) (UniProt P11229) (assay: Cholinergic receptor muscarinic 1 (CHRM1) small molecule antagonists, cell-based qHTS assay (AID 1963588; further: nearly all actives have a fitted effect of over 40% in size)). Details: CHRM1-CHO antagonist mode, calcium flux fluorescence; series mostly up to 61.5 µM; activity, negative = inhibition: at the top concentration.
Excerpt: National Center for Advancing Translational Sciences [NCATS]
Division of Preclinical Innovation [DPI]
U.S. Environmental Protection Agency [EPA]
National Institutes of Environmental Health Sciences [NIEHS]
National Toxicology Program [NTP]
U.S. Food and Drug Administration [FDA]
The CHRM1 is a muscarinic receptor. This receptor plays a crucial role in learning and memory processes and has long been identified as a promising therapeutic target for the improvement of cognitive decline in Alzheimer's disease (AD). The CHRM1-CHO cell line stably expressing human muscarinic acetylcholine receptor M1 (CHRM1) can be used for screening agonists and antagonists of interactions between CHRM1 and its ligands. The CHRM1-CHO Calcium Flux Assay is a homogeneous fluorescence-based assay for detecting the intracellular calcium level using FDSS kinetic plate reader system.
Tox21 Assay Protocol Summary:
CHRM1-CHO cells were dispensed at 1000 cells/3uL/well in 1536-well black-clear bottom plates using a Multidrop Dispenser. After the assay plates were incubated at a 37 C/5% CO2 incubator for 18 h, 3 uL of Dye Loading Buffer was transferred to the assay plate by a Flying Reagent Dispenser. The assay plates were incubated at 37 C for 1h. For antagonist mode, 23 nL of compounds dissolved in DMSO, positive controls or DMSO only was transferred to the assay plate by a pin tool. After 5 min incubation at room temperature, 1.5 uL of acetylcholine at 50nM was added to each well. The fluorescence intensity in the plates was measured using FDSS 7000EX kinetic plate reader for 3 min at 1 sec intervals. Each test compound was measured at 15 concentrations in three independent runs.
On the % scale 0 is the no-effect control and ±100 the full control effect; potency means the concentration at half of the fitted maximal effect.

Chain of Muscarinic acetylcholine receptor M1 (Homo sapiens) (P11229 whole entry, looked up): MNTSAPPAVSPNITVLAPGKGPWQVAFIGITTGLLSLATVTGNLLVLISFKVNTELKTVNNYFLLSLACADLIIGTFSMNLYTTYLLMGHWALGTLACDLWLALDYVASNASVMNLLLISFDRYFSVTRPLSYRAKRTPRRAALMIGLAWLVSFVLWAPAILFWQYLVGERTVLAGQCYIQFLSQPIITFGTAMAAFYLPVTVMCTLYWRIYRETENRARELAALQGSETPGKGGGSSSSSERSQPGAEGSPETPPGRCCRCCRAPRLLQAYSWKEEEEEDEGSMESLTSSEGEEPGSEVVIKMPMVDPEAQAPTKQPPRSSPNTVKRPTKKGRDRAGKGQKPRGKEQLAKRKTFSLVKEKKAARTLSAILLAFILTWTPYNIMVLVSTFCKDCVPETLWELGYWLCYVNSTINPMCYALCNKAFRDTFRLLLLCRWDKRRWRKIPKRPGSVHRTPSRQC

Compound | activity, negative = inhibition | Potency
CCN(CC)c1ccc2c(-c3ccc(S(=O)(=O)O)cc3S(=O)(=O)[O-])c3ccc(=[N+](CC)CC)cc-3oc2c1 | 7.67% | –
OCCCCCCO | 21% | –
O=C(C(Cl)Cl)N1CCOC12CCCCC2 | -16.7% | –
NS(=O)(=O)c1cc(C(=O)NN2C[C@H]3[C@H]4CCC(C4)[C@H]3C2)ccc1Cl | -9.03% [at 28.3 µM] | –
CN1Cc2cc(C(=O)N3CCC(C4CCNCC4)CC3)ccc2NC(CC(=O)O)C1=O (stereo not given) | – | 1.3 µM (active)
CC(C)=CC(=O)C=C(C)C | 4.53% | –
O=S1OCCO1 | -0.985% | –
CC1=CCC2C(C1)C2(C)C (stereo not given) | 29.1% | –
CN1CCN(c2c(F)cc3c(=O)c(C(=O)O)cn4c3c2SCC4)CC1 | 10.3% [at 28.3 µM] | –
CCCC1CCC(=O)O1 (stereo not given) | 18.5% | –
O=C(/C=C/c1ccc(O)c(O)c1)O[C@@H]1C[C@](O)(C(=O)O)C[C@@H](O)[C@H]1O | -11.1% | –
C/C=C(\C)C=O | -3.3% | –
CC(C)C(=O)OCc1cccc(OC(=O)[C@@H]2N3C(=O)[C@@H](NC(=O)Cc4ccccc4)[C@H]3SC2(C)C)c1 | -4.77% [at 28.3 µM] | –
CCC(=O)C(=O)CC | -2.29% | –
CC(C)OC(=O)c1cc2c(OCC(O)CNC(C)(C)C)cccc2[nH]1 (stereo not given) | 12.4% [at 28.3 µM] | –
FC(F)(F)c1ccc(Cl)cc1Cl | -13.2% | –
C[C@H](O)C(=O)Nc1c(I)c(C(=O)NC(CO)CO)c(I)c(C(=O)NC(CO)CO)c1I | -9.01% [at 28.3 µM] | –
O=Cc1c2ccccc2c(Cl)c2ccccc12 | 4.57% [at 28.3 µM] | –
CC(C)=CCOC(=O)c1ccccc1 | -2.61% | –
CCOC(=O)COc1ccc(C)cc1 | -9.16% | –

Compound | activity, negative = inhibition | Potency
CCOc1ccc([N+](=O)[O-])cc1 | 40.6% | –
CCCCOc1cc(C(=O)NCCN(CC)CC)c2ccccc2n1 | -25.4% [at 28.3 µM] | –
CCCCCCCCCCCCCCCC/C=C/C1CC(=O)OC1=O (stereo not given) | 13.6% [at 28.3 µM] | –
CCO[Si](CCCCl)(OCC)OCC | 27.2% | –
CC(C)(C)N | -0.0186% | –
CCCCCCCCCCCCCCC1CO1 (stereo not given) | 11% | –
CC(O)COC(C)(C)C (stereo not given) | -2.28% | –
CCCCN(CCCC)C(C(N)=O)c1ccc(OC)cc1 (stereo not given) | -26.5% [at 28.3 µM] | –
COc1cc2c(cc1N)oc1ccccc12 | -1.86% | –
Cc1ccc(N)nc1 | 3.8% | –
CCCCCOC(=O)CCCC | 1.83% | –
CCCCCCCCN1CCCC1=O | 10.8% | –
CCn1ccnc1CC1COc2ccccc2O1 (stereo not given) | -21.7% [at 28.3 µM] | –
C=CC(C)(CCC=C(C)C)OC(=O)C(C)C (stereo not given) | 3.59% | –
CCN(CC)C(=O)N(CC)CC | 3.78% | –
CC(C)NCC(O)COc1ccc(COCCOC(C)C)cc1 (stereo not given) | 3.68% [at 28.3 µM] | –
CC(C)Oc1ccccc1O | 27.4% | –
O=C(OCC1(COC(=O)c2cccnc2)CCCC(COC(=O)c2cccnc2)(COC(=O)c2cccnc2)C1O)c1cccnc1 | -1.43% [at 28.3 µM] | –
CCOC(=O)Nc1ccc(NCc2ccc(F)cc2)nc1N | 1.65% [at 28.3 µM] | –
CCOC(=O)CC(=O)c1cc(F)c(Cl)nc1Cl | -20.6% | –
